# Test results from PubChem BioAssay (NCI).
# About 79,000 compounds went through this panel and 15% of them were active in at least one assay; those are over-represented in the sample as a whole. Calls of active or inactive are those of the source. Cut-off read from the data, not from the text of the source: active = growth inhibition above about 70%; inactive = the rest.
# Test: NCI Yeast Anticancer Drug Screen. Data for the rad50 strain (AID 155);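 note: 0% = growth of vehicle-only cultures of the same strain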
# Details: S. cerevisiae rad50 strain growth inhibition; at 50.0 µM; hits give high values
# Method in brief: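 Inhibition values express reduced yeast growth in compound-treated cultures relative to vehicle-treated controls.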
row,Compound,growth inhibition
1,C=C(c1ccc(OC)cc1)c1cc(C(C)(C)C)c(O)c(C(C)(C)C)c1,-4.45% (inactive)
2,C=C(C)COC(=O)COc1ccc(Cl)cc1,1.05% (inactive)
3,O=C(NCc1ccc(Cl)c(Cl)c1)Nc1ccccc1F,11% (inactive)
4,CN(C)CCC(C(=O)C(C)(C)C)c1ccccn1 (stereo not given),-7.2% (inactive)
5,C=Cc1c(C)c(C)c(C=C)c(C)c1C,-3.85% (inactive)
6,N#CCN1CCOCCOCCN(CC#N)CCOCCOCC1,3.1% (inactive)
7,C=C[C@@H]1C(CO)=CCC2[C@H]1CCC1C(C)(C)C(=O)CC[C@]21C (stereo not given in full),-7.95% (inactive)
8,Cc1ccc(/C=C2\N=C(N3CCCC(CO)C3)NC2=O)cc1 (stereo not given),18.6% (inactive)
9,CC1CC(C)OC(c2ccccc2)O1 (stereo not given),19.1% (inactive)
10,COc1ccc(OC)c(C(=O)C=C(C(F)(F)F)C(F)(F)F)c1,-7.65% (inactive)
11,COc1ccc(Cc2c(O)ccc3ccccc23)cc1,98.6% (active)
12,ClSC(c1ccccc1)(c1ccccc1)c1ccccc1,20.2% (inactive)
13,CCCCCCCCCCCCCC(=O)OCC1OC(n2cc(F)c(=O)[nH]c2=O)C(N)C(OC(=O)CCCCCCCCCCCCC)C1O (stereo not given),27.4% (inactive)
14,CCN(CC)C(=O)C1CCN(CCC(=O)Nc2ccccc2)CC1,8.4% (inactive)
15,CC1=C(C(=O)O)CCc2ccccc21,40.7% (inactive)
16,O=C(c1ccccc1CO)N1CCCCC1,10.8% (inactive)
17,N#CNC(=NCCO)NCCO,25.8% (inactive)
18,CC1CCC(C(C)C)C(OC2(c3ccccc3)OC(=O)c3ccccc32)C1 (stereo not given),23.7% (inactive)
19,COc1ccccc1-n1c(O)c(N=Nc2ccc(Cl)cc2)c(=O)n(-c2ccc(I)cc2)c1=S,45.4% (inactive)
20,COC(=O)/C(=N/Nc1cccc(Cl)c1)C(C(=O)C(=O)Nc1cccc(Cl)c1C)c1nc2ccccc2nc1C (stereo not given),44.8% (inactive)

row,Compound,growth inhibition
1,C=C(C)COc1ccc(-c2ccccc2)cc1,24.5% (inactive)
2,COc1ccc(NC(=O)CC(=O)N/N=C/c2ccc(N(CCC#N)S(=O)(=O)c3ccccc3)cc2)cc1,-35.5% (inactive)
3,CNC(=O)/C(=C\c1ccccc1)NC(C)=O,9% (inactive)
4,CCOC(=O)NN(C(=O)OCC)C(C(=O)C1CCCCC1)N(NC(=O)OCC)C(=O)OCC,21.4% (inactive)
5,c1ccc(CCc2cccnc2)nc1,26% (inactive)
6,O=C(c1cccc(F)c1)c1ccccc1Cc1ccccc1,-4.45% (inactive)
7,Cc1cccc(C)c1NC(=O)/C(=N/NC(N)=S)C(C)C(=O)c1ccc(Cl)cc1 (stereo not given),12.6% (inactive)
8,Cn1c2ccccc2c2[nH]c3ccccc3c(=O)c21,54.5% (inactive)
9,CN(C=O)C(C(=O)Nc1cccc2c(OC(=O)C(N(C)C=O)(N(C)C=O)N(C)C=O)c(N=Nc3ccc(S(=O)(=O)Nc4nccs4)cc3)cc(N=Nc3ccc(S(=O)(=O)Nc4nccs4)cc3)c12)(N(C)C=O)N(C)C=O (tested in a mixture with another compound),60.1% (inactive)
10,COc1ccc(C2S/C(=C\c3ccccc3)C(=O)N2NC(=O)Cc2ccccc2)cc1 (stereo not given),-12.8% (inactive)
11,CC(=O)OC1CCC2(C)C3C/C(=N\O)C4(C)C(C(C)OC(C)=O)CCC4C3CCC2(C)C1 (stereo not given),95.3% (active)
12,Cc1cccc2c(N)c3cccc(C(=O)NCC[N+](C)(C)[O-])c3nc12,8.7% (inactive)
13,OCCCCCCOc1ccc(-c2cc(-c3ccccn3)nc(-c3ccccn3)c2)cc1,52% (inactive)
14,CCN(CC(=O)NC(=O)c1ccccc1)c1ccccc1,-1.75% (inactive)
15,COc1ccc(OC)c(NC(=O)CCC/C(CC(=O)c2ccc(O)c(OC)c2)=N\Nc2ccc([N+](=O)[O-])cc2)c1,-25.8% (inactive)
16,COc1ccccc1N=Nc1c(C)nc(N)nc1-c1ccccc1,23.1% (inactive)
17,CCOC(=O)CCC(NC(=O)C(N)c1ccc([N+](=O)[O-])cc1)C(=O)NC(CCC(=O)OCC)C(=O)OCC (stereo not given),-5.4% (inactive)
18,Cc1c(C)n(COCCO)c2ncnc(N)c12,-14.2% (inactive)
19,CC1CN=C(N(Cc2ccc(F)cc2)C(=O)Nc2ccc(Cl)cc2)S1 (stereo not given),-35.5% (inactive)
20,O=C1C=C2CCCCCCCCC(C1)C2 (stereo not given),-1.85% (inactive)

# Test: NCI Yeast Anticancer Drug Screen. Data for the mec2-1 strain (AID 157)
# Details: S. cerevisiae mec2-1 strain, at 50.0 µM, hits give high values
# Method in brief: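 Using mec2-1 yeast: add compound, measure growth, express inhibition versus vehicle-treated cultures.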
row,Compound,growth inhibition
1,C=C(c1ccc(OC)cc1)c1cc(C(C)(C)C)c(O)c(C(C)(C)C)c1,-1.75% (inactive)
2,C=C(C)COC(=O)COc1ccc(Cl)cc1,-32.7% (inactive)
3,O=C(NCc1ccc(Cl)c(Cl)c1)Nc1ccccc1F,11.1% (inactive)
4,CN(C)CCC(C(=O)C(C)(C)C)c1ccccn1 (stereo not given),-9.2% (inactive)
5,C=Cc1c(C)c(C)c(C=C)c(C)c1C,6.65% (inactive)
6,N#CCN1CCOCCOCCN(CC#N)CCOCCOCC1,-0.75% (inactive)
7,C=C[C@@H]1C(CO)=CCC2[C@H]1CCC1C(C)(C)C(=O)CC[C@]21C (stereo not given in full),-13.4% (inactive)
8,Cc1ccc(/C=C2\N=C(N3CCCC(CO)C3)NC2=O)cc1 (stereo not given),-1.55% (inactive)
9,CC1CC(C)OC(c2ccccc2)O1 (stereo not given),-1.5% (inactive)
10,COc1ccc(OC)c(C(=O)C=C(C(F)(F)F)C(F)(F)F)c1,-0.95% (inactive)
11,COc1ccc(Cc2c(O)ccc3ccccc23)cc1,99.4% (active)
12,ClSC(c1ccccc1)(c1ccccc1)c1ccccc1,8.9% (inactive)
13,CCCCCCCCCCCCCC(=O)OCC1OC(n2cc(F)c(=O)[nH]c2=O)C(N)C(OC(=O)CCCCCCCCCCCCC)C1O (stereo not given),7.4% (inactive)
14,CCN(CC)C(=O)C1CCN(CCC(=O)Nc2ccccc2)CC1,-7.6% (inactive)
15,CC1=C(C(=O)O)CCc2ccccc21,-11.5% (inactive)
16,O=C(c1ccccc1CO)N1CCCCC1,2.2% (inactive)
17,N#CNC(=NCCO)NCCO,7.3% (inactive)
18,CC1CCC(C(C)C)C(OC2(c3ccccc3)OC(=O)c3ccccc32)C1 (stereo not given),-5.7% (inactive)
19,COc1ccccc1-n1c(O)c(N=Nc2ccc(Cl)cc2)c(=O)n(-c2ccc(I)cc2)c1=S,10% (inactive)
20,COC(=O)/C(=N/Nc1cccc(Cl)c1)C(C(=O)C(=O)Nc1cccc(Cl)c1C)c1nc2ccccc2nc1C (stereo not given),17.9% (inactive)

row,Compound,growth inhibition
1,C=C(C)COc1ccc(-c2ccccc2)cc1,7.35% (inactive)
2,COc1ccc(NC(=O)CC(=O)N/N=C/c2ccc(N(CCC#N)S(=O)(=O)c3ccccc3)cc2)cc1,-11.8% (inactive)
3,CNC(=O)/C(=C\c1ccccc1)NC(C)=O,-13.6% (inactive)
4,CCOC(=O)NN(C(=O)OCC)C(C(=O)C1CCCCC1)N(NC(=O)OCC)C(=O)OCC,-21.6% (inactive)
5,c1ccc(CCc2cccnc2)nc1,-4.5% (inactive)
6,O=C(c1cccc(F)c1)c1ccccc1Cc1ccccc1,4.2% (inactive)
7,Cc1cccc(C)c1NC(=O)/C(=N/NC(N)=S)C(C)C(=O)c1ccc(Cl)cc1 (stereo not given),6.35% (inactive)
8,Cn1c2ccccc2c2[nH]c3ccccc3c(=O)c21,16.4% (inactive)
9,CN(C=O)C(C(=O)Nc1cccc2c(OC(=O)C(N(C)C=O)(N(C)C=O)N(C)C=O)c(N=Nc3ccc(S(=O)(=O)Nc4nccs4)cc3)cc(N=Nc3ccc(S(=O)(=O)Nc4nccs4)cc3)c12)(N(C)C=O)N(C)C=O (tested in a mixture with another compound),6.25% (inactive)
10,COc1ccc(C2S/C(=C\c3ccccc3)C(=O)N2NC(=O)Cc2ccccc2)cc1 (stereo not given),-54.2% (inactive)
11,CC(=O)OC1CCC2(C)C3C/C(=N\O)C4(C)C(C(C)OC(C)=O)CCC4C3CCC2(C)C1 (stereo not given),96.7% (active)
12,Cc1cccc2c(N)c3cccc(C(=O)NCC[N+](C)(C)[O-])c3nc12,-13.3% (inactive)
13,OCCCCCCOc1ccc(-c2cc(-c3ccccn3)nc(-c3ccccn3)c2)cc1,67.5% (inactive)
14,CCN(CC(=O)NC(=O)c1ccccc1)c1ccccc1,-14% (inactive)
15,COc1ccc(OC)c(NC(=O)CCC/C(CC(=O)c2ccc(O)c(OC)c2)=N\Nc2ccc([N+](=O)[O-])cc2)c1,-0.7% (inactive)
16,COc1ccccc1N=Nc1c(C)nc(N)nc1-c1ccccc1,10.4% (inactive)
17,CCOC(=O)CCC(NC(=O)C(N)c1ccc([N+](=O)[O-])cc1)C(=O)NC(CCC(=O)OCC)C(=O)OCC (stereo not given),-7.5% (inactive)
18,Cc1c(C)n(COCCO)c2ncnc(N)c12,-37.1% (inactive)
19,CC1CN=C(N(Cc2ccc(F)cc2)C(=O)Nc2ccc(Cl)cc2)S1 (stereo not given),-8.95% (inactive)
20,O=C1C=C2CCCCCCCCC(C1)C2 (stereo not given),-9.85% (inactive)
